Pf growth 48h: P. falciparum growth inhibition at 48 hours (one generation); P. falciparum luciferase growth in erythrocytes, 48 h; Potency, µM (titrated, usually from 28.7 µM), inactives show at the highest dose activity change, negative = inhibition, most hits filed as inhibitors; 310,000 compounds, 5.9% hits; further: potency means the concentration at half of the fitted maximal effect; on the % scale 0 is the no-effect control and ±100 the full control effect
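Cell-based growth assay: transgenic P. falciparum expressing firefly luciferase, cultured in red cells within RPMI 1640 containing 0.5% w/v Albumax, 24 mM bicarbonate and gentamycin. A drop in luciferase activity indicates inhibition.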
Cycloheximide cs: affects cycloheximide protein synthesis inhibition readout, counter-screen. max response, %. 300,000 compounds, 12% hits. cell reporter, cycloheximide protein synthesis inhibition counterscreen. AID 2314; in the data active means max response mostly above about 13%, no sharp cut-off; inactive means mostly below about 14%; further: read at 38.3 µM for the half of the compounds with a filed dose; 0% is about no effect
SARS PLP yeast: blocks SARS-CoV papain-like protease in a yeast assay | S. cerevisiae expressing SARS-CoV PLpro, growth rescue | Potency, µM (top dose mostly 32.9 µM), for inactives: top-dose activity, positive = growth rescue, hits mostly activators | 330,000 compounds, 0.19% hits | AID 485353; calls by dose curve; further: potency means the concentration at half of the fitted maximal effect; 0% is about no effect; nearly all actives have a fitted effect of over 55% in size
AMA1 RON2 block: inhibitors of Plasmodium falciparum AMA1-RON2 interaction; 360,000 compounds, 0.2% hits; AID 720542; AlphaScreen AMA1-biotinylated RON2 peptide binding; Potency, µM (top dose mostly 58.2 µM), without a hit: top-dose activity change, negative = inhibition, actives largely listed as inhibitors;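 further: potency means the concentration at half of the fitted maximal effect; 0% = vehicle wells and -100% = peptide control; nearly all actives have a fitted effect of over 45% in size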
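AMA1 (3D7) with his tag at 25 nM final met compounds first, then biotinylated RON2 peptide at 25 nM; detection used donor plus acceptor beads, 10 µg/mL apiece, read by AlphaScreen after 30 min at room temperature.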
Shiga toxin inh: blocks Shiga toxin action in Vero cells; 290,000 compounds, 9.2% hits; Vero cells, Shiga toxin protein synthesis inhibition reporter; inhibition, % at 38.7 µM; in the data active means inhibition mostly above about 28%, no sharp cut-off; inactive means mostly below about 43%; further: 0% is about no effect
Pf growth 96h: P. falciparum growth inhibition at 96 hour, primary screen for plastid delayed-death inhibitors | P. falciparum luciferase reporter growth, 96 h | Potency, µM (top dose mostly 28.7 µM), for inactives: at the highest dose activity change, negative = inhibition, actives largely listed as inhibitors | 320,000 compounds, 6.9% hits | AID 504834; further: potency means the concentration at half of the fitted maximal effect; on the % scale 0 is the no-effect control and ±100 the full control effect
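Infected RBCs, 2% Hct / 0.05% parasitemia final; luciferase-reporter P. falciparum; cpd 96 h, 37 C, 5% CO2; luciferase detection reagent; luminescence.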
* marks the source's active call; other numbers are inactive results; [ ] = dose if it differs, or a comment. Only some compounds are listed: those with a hit (about 19% of all), similar ones and a draw of the others. Unless noted, the call rests on the fitted dose curve; in most records, active means well fitted curve in the direction sought with a large enough effect; inconclusive means small, poorly fitted or top-dose-only effect, or another doubt; inactive means no such curve, though single readings can be large; an effect the other way counts as inactive or inconclusive.

For COc1ccccc1NC(=O)C1CCCN1S(=O)(=O)c1cccc2nsnc12 (stereo not drawn) the results were Pf growth 48h -1%, Cycloheximide cs -3, SARS PLP yeast -6%, AMA1 RON2 block 5%, Shiga toxin inh -3 and Pf growth 96h inconclusive.
Screening CC(C)Nc1ncnc2c1ncn2[C@H]1CN(Cc2ccco2)C[C@@H](CO)O1 returned AMA1 RON2 block -2%.
Screening CCCn1c(=O)c2c(nc3n2CCN3Cc2ccco2)n(C)c1=O returned Pf growth 48h -17%, Cycloheximide cs 1, SARS PLP yeast 0%, AMA1 RON2 block 0%, Shiga toxin inh 15 and Pf growth 96h 6%.
`COc1ccc(NC(=O)Cn2ncn3nc(-c4ccc(OC)cc4)cc3c2=O)cc1` gave Pf growth 48h 42%, Cycloheximide cs -3, SARS PLP yeast -1%, AMA1 RON2 block 2%, Shiga toxin inh 1 and Pf growth 96h 2%.
Screening c1ccc(-c2csc(N3CCSCC3)n2)cc1 returned Pf growth 48h 196%, Cycloheximide cs 44*, SARS PLP yeast -3%, AMA1 RON2 block -5%, Shiga toxin inh 90* and Pf growth 96h inconclusive.
`CCOC(=O)[C@]12CCC=C1N(Cc1ccco1)C(=O)[C@H](CC(=O)N1CCCCC1)C2` gave AMA1 RON2 block 4%.
`COc1ccc(/C=C(\C#N)C(=O)NCC2CCCO2)cc1OC` (stereo not drawn) gave Pf growth 48h -7%, Cycloheximide cs 6, SARS PLP yeast -7%, AMA1 RON2 block 1%, Shiga toxin inh -6 and Pf growth 96h inconclusive.
`CC(C)COn1c(=S)[nH]c2ccccc2c1=O` gave Pf growth 48h 61%, Cycloheximide cs 27*, SARS PLP yeast 22%, AMA1 RON2 block 58%, Shiga toxin inh 55* and Pf growth 96h 102%.
For N=c1n(Cc2ccc(Cl)cc2)c2ccccc2n1CC(O)COc1ccccc1 (stereo not drawn) the results were Pf growth 48h inconclusive, Cycloheximide cs -4, SARS PLP yeast -4%, AMA1 RON2 block -14%, Shiga toxin inh -25 and Pf growth 96h -11%.
For O=c1c2c(-c3ccccc3)csc2ncn1/N=C/c1cccc([N+](=O)[O-])c1O the results were Pf growth 48h -5%, Cycloheximide cs 1, SARS PLP yeast -21%, AMA1 RON2 block 20µM*, Shiga toxin inh -9 and Pf growth 96h 94%.
Screening O=C(N/N=C/c1cccc2ccccc12)c1cc(C2CC2)[nH]n1 returned Pf growth 48h -5%, Cycloheximide cs 22*, SARS PLP yeast 12%, AMA1 RON2 block -4%, Shiga toxin inh 75* and Pf growth 96h -16%.
`Cc1ccc(S(=O)(=O)N2CCC(=O)N([C@H](COCc3cccc(Cl)c3)C(C)C)CC2)cc1` gave AMA1 RON2 block -4%.
`CN(C)c1nc(Cl)nc2c1nc(Cl)n2C1CCCCO1` (stereo not drawn) gave AMA1 RON2 block 5%.
Screening COc1ccccc1-c1noc(CCC(=O)NC2CCCC2)n1 returned Pf growth 48h -2%, Cycloheximide cs -1, SARS PLP yeast 11%, AMA1 RON2 block 7%, Shiga toxin inh -4 and Pf growth 96h 2.6µM*.
For Cc1cc(/C=C2/C(=O)NN(c3ccccc3)C2=O)c(C)n1-c1cccc(O)c1 the results were Pf growth 48h 10%, Cycloheximide cs 57*, SARS PLP yeast -15%, AMA1 RON2 block -11%, Shiga toxin inh 60* and Pf growth 96h -1%.
Screening COc1ccc(S(=O)(=O)Cc2ccc(C(=O)N3CCN(c4ccccn4)CC3)o2)cc1 returned Cycloheximide cs -7, SARS PLP yeast 4%, AMA1 RON2 block -7%, Shiga toxin inh -11 and Pf growth 96h 1%.
Screening COC(=O)c1cn(C(=O)c2cc(Cl)ccc2Cl)c2ccccc12 returned Pf growth 48h 21%, Cycloheximide cs -2, SARS PLP yeast -1%, AMA1 RON2 block -17% and Pf growth 96h 13µM*.
Cc1cc(=O)oc2c(C(=O)/C=C\c3cccs3)c(O)ccc12 was read as Pf growth 48h -9%, Cycloheximide cs 7, SARS PLP yeast -61%, AMA1 RON2 block -12%, Shiga toxin inh 16 and Pf growth 96h 13µM*.
`COc1ccc(CNC(=O)c2ccc[nH]2)cc1Cl` gave Pf growth 48h -5%, Cycloheximide cs -2, SARS PLP yeast 0%, AMA1 RON2 block -5%, Shiga toxin inh -14 and Pf growth 96h -3%.
`O=[N+]([O-])C(/C=C(\Cl)[N+](=O)[O-])=C1N(Cc2ccc(Cl)nc2)CCN1Cc1ccc(Cl)nc1` gave Pf growth 48h 2.3µM*, Cycloheximide cs 7, SARS PLP yeast 3%, AMA1 RON2 block -3%, Shiga toxin inh 16 and Pf growth 96h 6.6µM*.
Screening Fc1ccc(Cn2nnc(-c3ccc(CN4CCOCC4)cc3)n2)cc1 returned Pf growth 48h inconclusive, Cycloheximide cs 9, SARS PLP yeast -2%, AMA1 RON2 block -8%, Shiga toxin inh 11 and Pf growth 96h -11%.
c1ccc(Nc2nc(-c3cccnc3)cs2)nc1 was read as Pf growth 48h 217%, Cycloheximide cs 57*, SARS PLP yeast -5%, AMA1 RON2 block -7%, Shiga toxin inh 104* and Pf growth 96h 20%.
For CN1CCN(C(=O)c2cnn3c2NC(c2ccccc2)CC3C(F)(F)F)CC1 (stereo not drawn) the results were Pf growth 48h -8%, Cycloheximide cs 1, SARS PLP yeast 3%, AMA1 RON2 block -2%, Shiga toxin inh -20 and Pf growth 96h 62%.
Screening Cc1cccc(/C(N)=N/OC(=O)c2ccc(Cl)cc2Cl)c1 returned Pf growth 48h 191%, Cycloheximide cs 70*, SARS PLP yeast -87%, AMA1 RON2 block 0%, Shiga toxin inh 72* and Pf growth 96h 61%.
Screening CCOC(=O)Cn1cnc2c(cnn2-c2ccc(Cl)cc2)c1=O returned Pf growth 48h inconclusive, Cycloheximide cs 36*, SARS PLP yeast 1%, AMA1 RON2 block -3%, Shiga toxin inh 36 and Pf growth 96h inconclusive.
Screening COc1cccc(-n2cnc3scc(-c4cccs4)c3c2=O)c1 returned Pf growth 48h -25%, Cycloheximide cs -1, SARS PLP yeast -10%, AMA1 RON2 block 3% and Shiga toxin inh -11.

Source: PubChem BioAssay
